The test system of test [1] is Wnt5a (protein binding on small-molecule microarray). In words: small molecules binding Wnt5a protein – biophysical, small-molecule microarray, 635/667 nm fluorescence, primary screen (AID 1142).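 Also: fluorescence read at 667 nm with signal to noise per printed feature.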 The note with it: 635 nm fluorescence, higher = more signal.
The nature of test [2]: ATP-based viability of Huh7 replicon cells – cell-based, CellTiter-Glo luminescence, basal, 48 h, cytotoxicity control for HCV replication inhibitor project, primary screen (AID 1143).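 Also: Huh7 hepatoma cells carrying a hepatitis C replication reporter with no stimulus; test concentration not given here.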 The note with it: higher = more signal, called active from +8 up or from −8 down. Background: In antiviral work, replicon cells carry a viral genome segment that copies itself.
The nature of test [3]: basal CRE-LacZ reporter activity in PC12 – cell-based, unstimulated, primary screen (AID 1145). The note with it: no forskolin, luminescence, 4.5 h, higher = more signal, called active from +8 up or from −8 down.
The nature of test [4]: forskolin-driven CRE-LacZ activity in PC12 – cell-based, CRE-LacZ reporter, forskolin-stimulated, primary screen (AID 1146).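 Also: PC12 cells with 6xCRE LacZ reporter stimulated by forskolin 10 µM; beta-galactosidase reporter signal reflecting CREB driven transcription.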 The note with it: luminescence, 4.5 h, higher = more signal, called active from +8 up or from −8 down.
Test [5] concerns the target Streptavidin (Streptomyces avidinii) (UniProt P22629). In words: compounds binding control protein streptavidin – biophysical, small-molecule microarray, 635/667 nm fluorescence, artefact control for SMM compound annotation, primary screen (AID 1147).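 Also: signal reflects streptavidin binding to arrayed compounds as a control protein.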 The note with it: higher = more signal.
Test [6] in a line: probe aInhba binding on compound microarray – biochemical, small-molecule microarray, 635/667 nm fluorescence, primary screen (AID 1148).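 Also: score merges 667nm spot fluorescence with signal-to-noise for antibody binding to printed compounds.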 The note with it: higher = more signal.
The target in test [7] is Torsin-1A (Homo sapiens) (UniProt O14656). In words: TOR1A wild-type binding on microarray – cell lysate, small-molecule microarray, lysate, 635/667 nm, primary screen (AID 1149). The note with it: COS7 hTOR1A-WT lysate, 635 nm fluorescence, higher = more signal.
Sequence of Torsin-1A (Homo sapiens) (O14656 whole entry, looked up): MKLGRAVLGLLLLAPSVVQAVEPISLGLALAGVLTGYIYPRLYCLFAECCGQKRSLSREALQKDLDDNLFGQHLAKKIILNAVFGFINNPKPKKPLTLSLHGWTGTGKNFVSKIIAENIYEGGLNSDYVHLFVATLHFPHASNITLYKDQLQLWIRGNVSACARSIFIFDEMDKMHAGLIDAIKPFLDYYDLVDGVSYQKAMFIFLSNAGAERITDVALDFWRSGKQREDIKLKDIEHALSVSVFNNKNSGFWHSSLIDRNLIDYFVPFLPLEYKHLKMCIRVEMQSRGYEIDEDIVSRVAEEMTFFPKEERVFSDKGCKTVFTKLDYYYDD
For test [8] the target is unchanged. In words: torsin A mutant lysate binding on microarrays – cell lysate, small-molecule microarray, COS7 lysate, 635/667 nm fluorescence, primary screen (AID 1150).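 Also: score pools 667 nm emission and signal to noise measuring lysate protein binding.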 The note with it: COS7 hTOR1A mutant lysate, 635 nm fluorescence, higher = more signal.
For test [9], the system named is Sonic hedgehog protein (Shh). In words: Sonic hedgehog microarray binding compounds – biochemical, small-molecule microarray, 635/667 nm fluorescence, primary screen (AID 1151).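 Also: Shh protein binding to compounds spotted on small-molecule microarray slides; score combines spot fluorescence intensity with signal-to-noise across triplicate slides.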 The note with it: 635 nm fluorescence, higher = more signal.
Test [10] can be described thus: optical density shifts of acrAB sulA E. coli – strain DRC41, OD650, 48 h, E. coli filamentation inducer project, primary screen (AID 1152).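 Also: E. coli MC1000 strain DRC41 lacking acrAB efflux pump and sulA.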 The note with it: higher = more signal, called active from +8 up or from −8 down.
The nature of test [11]: probe aLefty1 binding on compound microarray – biochemical, small-molecule microarray, 635/667 nm fluorescence, primary screen (AID 1153).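 Also: score merges spot fluorescence with signal-to-noise ratio from the scanned slide images.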 The note with it: higher = more signal.
The nature of test [12]: plasmodial surface anion channel blockers, osmotic lysis – cell-based, P. falciparum Indochina, OD700, 1 h, primary screen (AID 1154). The note with it: P. falciparum Indochina infected RBC osmotic lysis, higher = more signal, called active from +8 up or from −8 down.
Test [13] in a line: plasmodial surface anion channel blockers, osmotic lysis – cell-based, P. falciparum Indochina, OD700, 2 h, primary screen (AID 1155).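 Also: lysis reports solute entry through the parasite surface anion channel PSAC.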 The note with it: P. falciparum Indochina infected erythrocytes, higher = more signal, called active from +8 up or from −8 down.
Test [14] is described as follows: changes in parasitized red cell lysis, either direction – P. falciparum Indochina, OD700, 3 h, PSAC antagonist project, primary screen (AID 1156). The note with it: P. falciparum-infected erythrocytes, osmotic lysis, higher = more signal, called active from +8 up or from −8 down.
Test [15] in a line: plasmodial surface anion channel blockers, osmotic lysis – cell-based, P. falciparum Indochina, OD700, 18 h, primary screen (AID 1157). The note with it: P. falciparum Indochina infected erythrocytes, osmotic lysis OD700, 18 h; higher = more signal, called active from +8 up or from −8 down.
Test [16] can be described thus: S6 kinase pathway phospho-S6 level changes – cell-based, A549, cytoblot, luminescence, serum-stimulated, primary screen (AID 1158).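 Also: serum-stimulated A549 lung adenocarcinoma cells; signal is phosphorylated S6 detected by cytoblot immunostaining with HRP secondary.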 The note with it: 5 h, higher = more signal.
For test [17], the target named is NADPH oxidase 2 (Homo sapiens) (UniProt P04839). In words: compounds shifting NOX2 Amplex Red fluorescence – cell-based, HEK293-NOX2, PMA-stimulated, NOX inhibitor project, primary screen (AID 1159). Also: test concentration not given here. The note with it: 45 min, higher = more signal, called active from +8 up or from −8 down.
Sequence of NADPH oxidase 2 (Homo sapiens) (P04839 whole entry, looked up): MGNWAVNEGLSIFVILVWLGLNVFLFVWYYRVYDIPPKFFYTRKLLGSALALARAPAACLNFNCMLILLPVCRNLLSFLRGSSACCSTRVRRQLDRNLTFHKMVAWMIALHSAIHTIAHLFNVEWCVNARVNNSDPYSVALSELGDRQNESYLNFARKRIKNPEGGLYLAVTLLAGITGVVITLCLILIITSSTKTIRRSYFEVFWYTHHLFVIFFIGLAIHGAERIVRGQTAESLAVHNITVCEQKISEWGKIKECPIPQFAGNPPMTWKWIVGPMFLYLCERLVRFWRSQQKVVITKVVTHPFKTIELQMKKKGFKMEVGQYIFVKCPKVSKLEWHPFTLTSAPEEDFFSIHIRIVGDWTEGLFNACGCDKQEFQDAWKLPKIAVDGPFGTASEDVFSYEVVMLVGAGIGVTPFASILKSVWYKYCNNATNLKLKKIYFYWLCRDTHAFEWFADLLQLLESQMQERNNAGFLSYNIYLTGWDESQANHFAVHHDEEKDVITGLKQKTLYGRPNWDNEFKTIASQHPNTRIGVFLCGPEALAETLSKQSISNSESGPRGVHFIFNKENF
Test [18] concerns the target NADPH oxidase 4 (Homo sapiens) (UniProt Q9NPH5). In words: compounds shifting NOX4 Amplex Red fluorescence – cell-based, HEK293-NOX4, tetracycline-induced, NOX inhibitor project, primary screen (AID 1160). The note with it: HEK293-NOX4, Amplex Red H2O2 fluorescence, 45 min; higher = more signal, called active from +8 up or from −8 down.
The target in test [19] is NADPH oxidase 5 (Homo sapiens) (UniProt Q96PH1). In words: compounds shifting NOX5 Amplex Red fluorescence – cell-based, HEK293-NOX5, NOX inhibitor project, primary screen (AID 1161). The note with it: HEK293-NOX5, ionomycin, 45 min, higher = more signal.
Sequence of NADPH oxidase 5 (Homo sapiens) (Q96PH1 whole entry, looked up): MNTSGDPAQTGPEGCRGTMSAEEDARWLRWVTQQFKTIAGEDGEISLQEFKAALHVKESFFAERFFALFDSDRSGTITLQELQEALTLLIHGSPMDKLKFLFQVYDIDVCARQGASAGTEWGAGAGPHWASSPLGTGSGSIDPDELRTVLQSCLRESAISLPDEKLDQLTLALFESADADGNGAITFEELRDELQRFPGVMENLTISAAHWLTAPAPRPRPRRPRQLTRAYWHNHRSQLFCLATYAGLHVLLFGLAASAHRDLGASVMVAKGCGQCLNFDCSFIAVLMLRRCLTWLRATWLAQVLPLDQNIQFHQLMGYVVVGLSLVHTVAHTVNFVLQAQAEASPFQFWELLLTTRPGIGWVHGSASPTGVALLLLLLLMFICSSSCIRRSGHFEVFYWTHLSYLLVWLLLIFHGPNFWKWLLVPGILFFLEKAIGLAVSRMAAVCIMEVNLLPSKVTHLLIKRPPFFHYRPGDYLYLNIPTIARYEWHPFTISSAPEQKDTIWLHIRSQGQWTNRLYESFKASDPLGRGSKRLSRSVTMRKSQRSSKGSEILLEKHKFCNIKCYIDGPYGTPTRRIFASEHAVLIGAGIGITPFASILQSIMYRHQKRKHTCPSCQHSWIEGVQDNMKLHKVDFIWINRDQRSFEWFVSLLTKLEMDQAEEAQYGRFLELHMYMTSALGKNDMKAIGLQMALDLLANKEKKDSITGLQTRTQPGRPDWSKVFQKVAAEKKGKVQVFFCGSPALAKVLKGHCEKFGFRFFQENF

Molecules are shown by their SMILES. Activity calls are given as the source filed them.

Sequence of Streptavidin (Streptomyces avidinii) (P22629 whole entry, looked up): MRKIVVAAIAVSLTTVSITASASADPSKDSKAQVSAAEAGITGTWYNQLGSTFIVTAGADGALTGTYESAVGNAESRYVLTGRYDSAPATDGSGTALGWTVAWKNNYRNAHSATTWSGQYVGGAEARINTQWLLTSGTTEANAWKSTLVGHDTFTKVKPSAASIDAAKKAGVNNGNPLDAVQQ
Sequence of NADPH oxidase 4 (Homo sapiens) (Q9NPH5 whole entry, looked up): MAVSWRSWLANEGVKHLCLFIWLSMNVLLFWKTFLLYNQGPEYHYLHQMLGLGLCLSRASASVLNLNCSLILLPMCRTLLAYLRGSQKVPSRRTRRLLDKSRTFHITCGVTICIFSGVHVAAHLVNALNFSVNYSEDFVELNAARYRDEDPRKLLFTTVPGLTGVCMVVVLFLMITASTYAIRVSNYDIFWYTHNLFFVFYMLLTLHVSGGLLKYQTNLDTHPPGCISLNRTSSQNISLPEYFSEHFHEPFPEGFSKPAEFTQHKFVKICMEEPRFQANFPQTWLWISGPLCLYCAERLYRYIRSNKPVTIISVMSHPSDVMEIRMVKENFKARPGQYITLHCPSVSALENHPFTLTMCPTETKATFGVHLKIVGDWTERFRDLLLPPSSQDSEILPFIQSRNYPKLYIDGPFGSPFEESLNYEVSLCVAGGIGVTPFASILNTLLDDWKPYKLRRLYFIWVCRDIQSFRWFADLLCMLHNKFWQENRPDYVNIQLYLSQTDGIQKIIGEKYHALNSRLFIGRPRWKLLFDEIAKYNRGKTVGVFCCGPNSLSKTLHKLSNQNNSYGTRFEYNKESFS

Regarding `Cc1ccc(S[C@]2(C(=O)NCCCN(C)C)CC(=O)N(C3CCCCC3)[C@@H]2c2ccc(CO)cc2I)cc1`, the composite z-score was -0.056 in test [1]; -0.806 in test [5]; -0.128 in test [6]; 0.0029 in [7]; 0.0812 in test [8]; 0.0709 in test [9]. Besides, the composite z-score in test [11] worked out at 0.0919. The z-score in [2] was -6.58 (inactive); in test [3] it was -0.0243 (inactive); in [4], 1.42 (inactive); in test [10], 1.16 (inactive); in test [12], 14 (active); in test [13], 1.35 (inactive). In addition, the z-score was 1.39 (inactive) in test [14]; -1.07 (inactive) in [15]; 1.72 in test [16]; -4.81 (inactive) in test [17]; -1.42 (inactive) in test [18]; 0.549 in [19].
Turning to `CO[C@H]1COC(=O)[C@@H](OCc2ccccc2)C=C[C@H](C)[C@@H](OC)COC(=O)[C@H](OCc2ccccc2)C=C[C@@H]1C`, the composite z-score in test [1] is -0.115; in test [5] it was -0.0864; in [6] it was -0.0695; in test [7], 0.593; in [8], 0.128; in [9], 0.537. In addition, the composite z-score in [11] was -0.0966. In addition, the z-score in [2] was -2.26 (inactive); in test [3], 1.16 (inactive); in test [4], -0.672 (inactive); in test [10], -0.282 (inactive); in test [12], -0.0125 (inactive); in [13] it was -0.952 (inactive). The z-score in test [14] was -1.35 (inactive); in test [15] it was -1.68 (inactive); in test [16], 1.55; in [17], -0.174 (inactive); in test [18], 0.433 (inactive); in [19], 0.467.
In the case of `C=C(COC)/C(=C/C[C@@H](OC(=O)c1ccncc1)c1ccc(OCCO)cc1)c1cc(C(=O)OC)ccc1OC`, the composite z-score in test [1] was 0.147; in test [5] it was 1.14; in [6], 0.0212; in test [7] it was 1.06; in [8] it was 0.838; in test [9], 0.811. Further, the composite z-score in test [11] was found to be 0.0686. Besides, the z-score in [2] is -2.43 (inactive); in test [3], 9.09 (active); in test [4], -2.02 (inactive); in test [10] it was 2.31 (inactive); in test [12] it was 14.6 (active); in test [13], 0.629 (inactive). Further, the z-score in test [14] is 1.35 (inactive); in test [15], -1.53 (inactive); in [16], 0.866; in test [17] it was 1.98 (inactive); in test [18], 2.24 (inactive); in test [19], -0.63.
As for `CO[C@H]1O[C@H](CO)[C@@H](OC(=O)Nc2ccc(Oc3ccccc3)cc2)[C@H](OC(=O)Nc2ccccc2-c2ccccc2)[C@H]1OC(=O)Nc1ccccc1-c1ccccc1`, the composite z-score worked out at 0.595 in [1]; 1.25 in [5]; 0.268 in [6]; 0.445 in test [7]; 0.517 in [8]; 1.24 in test [9]. The composite z-score in [11] amounted to 0.371. The z-score in test [2] was -6.08 (inactive); in [3], -0.0017 (inactive); in test [4], -1.31 (inactive); in [10], 1.38 (inactive); in test [12] it was 2.14 (inactive); in test [13], 0.647 (inactive). The z-score in test [14] was 0.55 (inactive); in test [15], -1.37 (inactive); in test [16], -0.151; in test [17], 1.95 (inactive); in [18] it was -0.7 (inactive); in test [19], 0.176.

These data come from PubChem BioAssay.
